# Results from the supplement of paper PMC10933113.
# Values without a mark were called inactive.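 Rule for the calls: active = curve rank above 3; inactive = curve rank 0.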
# Test system: KeratinoSens (HaCaT ARE-luciferase) cells
# Assay: Nrf2/ARE luciferase activation call in qHTS KeratinoSens assay (1 = active, 0 = inactive)
row,SMILES,Nrf2/ARE luciferase activation call
1,CCCCn1cc[n+](C)c1C.O=S(=O)([N-]S(=O)(=O)C(F)(F)F)C(F)(F)F,not active ARE inducer (skin sensitizer alert)
2,CCn1cc[n+](C)c1.O=S(=O)([N-]S(=O)(=O)C(F)(F)F)C(F)(F)F,not active ARE inducer (skin sensitizer alert)
3,CCCC[N+](C)(CCCC)CCCC.O=S(=O)([N-]S(=O)(=O)C(F)(F)F)C(F)(F)F,not active ARE inducer (skin sensitizer alert)
4,CCCC[P+](CC)(CCCC)CCCC.CCOP(=O)([O-])OCC,not active ARE inducer (skin sensitizer alert)
5,O=C(O)/C=C\C(=O)O.c1ccc2nc(N3CCNCC3)ccc2c1,not active ARE inducer (skin sensitizer alert)
6,CCCCCCCCCCCCCC[P+](CCCCCC)(CCCCCC)CCCCCC.O=S(=O)([N-]S(=O)(=O)C(F)(F)F)C(F)(F)F,not active ARE inducer (skin sensitizer alert)
7,CCCCCCCCn1cc[n+](C)c1.O=S(=O)([N-]S(=O)(=O)C(F)(F)F)C(F)(F)F,not active ARE inducer (skin sensitizer alert)
8,CCC[n+]1ccn(C)c1C.O=S(=O)([N-]S(=O)(=O)C(F)(F)F)C(F)(F)F,not active ARE inducer (skin sensitizer alert)
